# PKA-R1A activ: PKA-R1A complex activation. P00514+P68181. 340,000 tested, 0.083% active. AID 504707. PKA-R1A dissociation, Cy5-IP20 fluorescence polarization; scaled: DMSO 0%, 113 µM cGMP 100%. activation, % at 11.4 µM;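 active means percent activation above the mean of all tested compounds plus 3 SD, cut at about 19% in these data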;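 further: higher means more PKAc released from R1A so a rise in polarization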
# PAFAH1B3 inh: blocks human PAF acetylhydrolase 1B catalytic subunit 3; Q15102; recombinant PAFAH1B3, FP-rhodamine probe, fluorescence polarization; inhibition, % at 3.39 µM; 340,000 tested, 0.28% active; AID 492972;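 active means inhibition above the screen-wide average of all tested compounds plus 3 SD, cut at about 25% in these data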;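 further: 0% = enzyme with DMSO only and 100% = wells lacking PAFAH1B3 protein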
# pPAFAH FP inh: pPAFAH (human) enzyme inhibition; AID 463082; recombinant pPAFAH, FP-rhodamine probe fluorescence polarization; inhibition, % at 3.39 µM; 330,000 tested, 1.5% active; Q13093;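 active means inhibition above the mean inhibition across the screen plus 3 SD, cut at about 25% in these data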;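 further: inhibitors block binding of the rhodamine activity-based probe so polarization drops; 0% = enzyme with DMSO and 100% = wells lacking pPAFAH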
# Target sequence (Q13093 whole entry, looked up): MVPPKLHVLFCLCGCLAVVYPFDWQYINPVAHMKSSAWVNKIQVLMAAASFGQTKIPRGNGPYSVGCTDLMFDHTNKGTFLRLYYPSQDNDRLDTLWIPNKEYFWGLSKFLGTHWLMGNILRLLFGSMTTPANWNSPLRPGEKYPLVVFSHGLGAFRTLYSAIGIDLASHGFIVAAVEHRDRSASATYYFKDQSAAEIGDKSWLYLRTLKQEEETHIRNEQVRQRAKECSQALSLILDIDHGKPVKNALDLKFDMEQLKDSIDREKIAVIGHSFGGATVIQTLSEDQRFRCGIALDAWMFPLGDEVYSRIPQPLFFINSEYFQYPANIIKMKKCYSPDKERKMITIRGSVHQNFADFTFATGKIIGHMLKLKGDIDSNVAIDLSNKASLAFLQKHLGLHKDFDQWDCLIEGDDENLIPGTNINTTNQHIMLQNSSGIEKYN
# PKA-R2B act: activates the human PKA-R2B holoenzyme complex; AID 504700; activation, % at 11.4 µM; P22694+P31323; PKA-R2B holoenzyme dissociation, Cy5-IP20 fluorescence polarization; R2B truncated from residue 108, S112A mutant; 0% DMSO only, 100% 113 µM cGMP; 340,000 tested, 0.079% active;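 active means activation above a cutoff set at the mean over all compounds plus 3 SD, cut at about 18% in these data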;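 further: higher means more holoenzyme dissociation and a rise in polarization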
# PAFAH2 inh: inhibitors of human PAFAH2 | Q99487 | recombinant PAFAH2, FP-rhodamine activity probe, fluorescence polarization | inhibition, % at 3.39 µM | 340,000 tested, 0.99% active | AID 492956;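 active means inhibition above the mean over all tested compounds plus 3 SD, cut at about 30% in these data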;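 further: inhibitors block probe labeling of enzyme so polarization drops; 0% = enzyme with DMSO and 100% = wells lacking PAFAH2 protein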
# PAFAH1B2 inh: blocks human PAF acetylhydrolase 1b catalytic subunit 2. recombinant PAFAH1B2, FP-rhodamine activity probe, fluorescence polarization. AID 492953. 340,000 tested, 1.2% active. inhibition, % at 3.39 µM. P68402;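 active means inhibition above the mean of all tested compounds plus 3 SD, cut at about 24% in these data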;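 further: 0% = enzyme with DMSO and 100% = wells lacking PAFAH1B2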
# Target sequence (P68402 whole entry, looked up): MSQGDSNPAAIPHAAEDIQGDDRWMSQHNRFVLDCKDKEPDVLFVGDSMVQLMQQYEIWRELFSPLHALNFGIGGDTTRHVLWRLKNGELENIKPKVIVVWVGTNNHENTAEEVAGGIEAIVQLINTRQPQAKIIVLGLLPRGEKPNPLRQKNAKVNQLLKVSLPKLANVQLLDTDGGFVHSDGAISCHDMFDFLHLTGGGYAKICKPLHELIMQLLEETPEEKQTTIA
# Starred values were filed as active, the others as inactive; nt = no result shown. Shown are actives, neighbours in structure and some others; about 2.6% of the full set was active somewhere.
SMILES,PKA-R1A activ,PAFAH1B3 inh,pPAFAH FP inh,PKA-R2B act,PAFAH2 inh,PAFAH1B2 inh
Cc1ccc(NC(=O)COC(=O)Cn2nc(C)c([N+](=O)[O-])c2C)c([N+](=O)[O-])c1,7.2,5.1,0.3,12.9,-0.2,-4.7
Cc1cc(S(=O)(=O)Nc2ccc(C(=O)NCC(c3ccco3)N3CCCCC3)cc2)ccc1F (stereo not drawn),4.8,-1.4,2.2,-6.8,2.0,-0.1
O=c1[nH]c(=S)n(C2CCCCC2)c(O)c1C=NCCN1CCOCC1,1.7,4.1,6.7,8.2,3.6,28.6*
O=C(NCc1ccco1)c1ccccc1NS(=O)(=O)c1ccc(Br)s1,-4.2,8.2,28.4*,0.3,15.3,13.8
C[C@H](CO)N1C[C@H](C)[C@@H](CN(C)Cc2ccc(F)cc2)Oc2ncc(Br)cc2C1=O,0.9,nt,nt,9.9,nt,nt
COc1ccc(NC(=O)CCc2c(C)nc3nc(CNC(=O)c4cccc(F)c4)nn3c2C)cc1OC,-5.7,4.7,5.8,1.1,13.3,6.0
CC(=O)Nc1ccc(CCNC(=O)c2ccc3ccccc3c2O)cc1,6.5,6.4,nt,-7.2,1.8,-6.6
O=C(NC(=S)NNC(=O)c1ccccc1[N+](=O)[O-])c1ccc(Br)cc1,-9.0,8.1,5.1,-2.4,6.8,8.1
N#CC1(C#N)CC(C=O)=C(N)C1(C#N)CC(=O)C12CC3CC(CC(C3)C1)C2 (stereo not drawn),4.3,-2.1,10.8,1.7,21.2,31.1*
CCN(CC)c1ccc(NC(=O)c2ccc(S(=O)(=O)N3CCOCC3)cc2)cc1,-8.2,8.4,5.0,0.5,7.8,5.3
Cc1ccc(S(=O)(=O)N2[C@@H](c3ccc(C(C)(C)C)cc3)C(C(=O)O)=CC[C@H]2c2ccc(Cl)c(Cl)c2)cc1,-8.9,-7.6,18.7,-3.2,-6.5,75.9*
O=C(N[C@@H](Cc1ccccc1)C(=O)OCc1ccccc1)c1nc[nH]c1C(=O)NCc1ccccc1,1.4,-6.5,33.2*,-11.1,13.0,0.0
CC12CCC(C/C1=N\N=C1\NC(=O)/C(=C\c3cccc(Br)c3)S1)C2(C)C (stereo not drawn),-9.7,2.5,26.9*,-6.7,10.1,9.4
O=c1[nH]c2c(s1)C(c1ccccc1)C1C3CCC(C3)C1S2 (stereo not drawn),-8.4,8.5,11.8,-8.6,-1.2,40.7*
CN(Cc1ccccc1)C(=O)CSc1cc(=O)n(C)c2ccccc12,-7.2,2.6,28.6*,-2.8,6.7,-3.1
CCCOc1ccc(N)cc1N,-12.2,15.3,26.3*,-17.5,8.3,7.7
CCNC(=O)n1nccc1C(C)Oc1ccc(Cl)cc1 (stereo not drawn),4.8,1.1,13.8,5.3,7.0,57.9*
COc1ccc(-c2n[nH]c(C)c2-c2ccc(Cl)cc2)c(O)c1OC,-11.6,4.5,32.5*,-4.0,-0.9,6.0
CCOc1ccc(NC(C)c2cc(Cl)ccc2O)cc1 (stereo not drawn),-11.9,-0.5,5.1,-6.2,5.9,2.5
CC1CCCC(NC(=O)C2COc3ccccc3O2)C1C (stereo not drawn),-1.6,1.4,-10.1,-3.6,8.1,6.5
CS(=O)(=O)Nc1ccccc1C(=O)Nc1cccc(Cl)c1,5.0,-10.5,0.6,13.3,-6.0,3.7
Cn1nccc1C(=O)Nc1ccn(C23CC4CC(CC(C4)C2)C3)n1,1.4,1.5,4.4,7.7,-1.6,24.4*
COc1ccc(CNC(=O)CCC(=O)n2ncc3cc(C)ccc32)cc1,3.1,-1.2,5.9,-4.8,5.6,3.4
Cc1ccc(C(=O)NCC(=O)OCC(=O)c2ccc(Cl)s2)cc1,-20.0,3.8,7.0,-7.3,7.7,2.8
CCCN(CC(=O)Nc1ccccc1OC)Cc1c(O)ccc2ccccc12,14.4,2.0,-0.8,1.9,-2.0,7.2
SMILES,PKA-R1A activ,PAFAH1B3 inh,pPAFAH FP inh,PKA-R2B act,PAFAH2 inh,PAFAH1B2 inh
Cc1ccc(S(=O)(=O)N2Cc3ccccc3CC2C(=O)Nc2ccc3c(c2)OCO3)cc1 (stereo not drawn),-16.3,-2.7,28.2*,-13.0,0.5,-1.4
CC(=O)OCC1=C(C(=O)O)N2C(=O)C(NC(=O)c3ccc(COc4cccc(Cl)c4Cl)o3)C2SC1 (stereo not drawn),-0.5,8.3,30.4*,-0.5,12.0,9.5
COc1ccc(Nc2nc3ccccc3nc2NS(=O)(=O)c2ccc(NC(C)=O)cc2)cc1,-8.2,7.9,26.7*,-1.4,10.0,6.5
COc1ccccc1OCC(=O)NNC(=O)c1cccs1,-2.2,-0.3,-2.2,-4.7,-1.7,1.8
O=C(O)c1ccc(Cl)c(S(=O)(=O)N(Cc2ccccc2)c2ccc(F)cc2)c1,-4.5,-5.7,5.1,-8.7,2.0,33.0*
O=C(O)c1ccc(Cl)c(S(=O)(=O)N(Cc2ccccc2)c2ccccc2Cl)c1,-4.3,6.5,7.0,-17.1,12.4,28.3*
O=C(CSc1nc2ccccc2s1)CSc1nc2ccccc2s1,-19.0,4.0,26.8*,-1.0,-5.9,-6.6
COc1ccc(-n2nnnc2SCC(=O)c2ccc(O)c(O)c2)cc1,0.6,9.4,29.8*,0.5,28.6,12.0
COCCNC(=O)CCCCCNS(=O)(=O)c1ccc(C)cc1,-5.4,-4.8,14.6,-6.7,9.3,4.6
CC1(NC(=O)CC(c2ccccc2)(c2ccccc2)c2ccccc2)CCN(Cc2ccc(-c3ccccc3)cc2)C1=O (stereo not drawn),5.1,-2.2,3.7,-3.7,4.2,-5.8
Cc1c(NS(=O)(=O)c2cccs2)cccc1-c1nc2cccnc2s1,-18.9,2.2,14.9,-5.8,-6.7,1.0
COc1ccc(Nc2nc3ccccc3nc2NS(=O)(=O)c2cccs2)cc1,-2.0,6.1,27.1*,6.9,7.2,3.4
CC1CC(C)CN(S(=O)(=O)c2ccc3c(c2)CC(=O)N3)C1 (stereo not drawn),0.7,1.9,0.3,4.9,3.4,27.5*
O=C(COC(=O)CCC1CCCC1)Nc1ccc(F)cc1,4.1,-2.2,31.7*,-4.0,27.4,12.4
O=C(Nc1cc(C(F)(F)F)ccc1-n1cncn1)c1ccc([N+](=O)[O-])o1,-6.9,2.3,6.5,-4.0,4.2,3.0
CCC[C@@H]1CCCO[C@@](C(=O)NCc2ccccn2)(C(F)(F)F)C1,-8.9,8.7,0.8,2.9,8.8,30.1*
CCCCNC(=O)Oc1c(Br)cc2sc(=O)oc2c1Br,nt,nt,52.4*,nt,nt,nt
CCn1c(CSc2nc3ccccc3[nH]2)nc2cc(C(=O)O)ccc21,-10.6,11.3,13.7,-5.8,19.2,17.9
O=C(CCS(=O)(=O)Cc1ccccc1)NCCc1ccccc1,3.0,10.5,8.7,-7.4,-1.6,0.8

# Screening results (PubChem BioAssay)
